In the supplement of paper PMC10849652:
Targets with a hit are over-represented here; the source holds about 7,900 in all. About 0.6% of all pairs of compound and target were hits.

Experiments:
Experiment in all cases: log2 fold change, soluble protein after heating vs DMSO (PISA); higher = thermal stabilisation; K562 cells, 10 uM, 30 min; active = over 0.2 and 3.5 SD of the protein, either way, in both replicates (recomputed)
bafetinib = compound: Cc1ccc(NC(=O)c2ccc(CN3CC[C@H](N(C)C)C3)c(C(F)(F)F)c2)cc1Nc1nccc(-c2cncnc2)n1 [bafetinib]
Outline: (§1)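 K562 cells at 2×10^6 cells/mL were given 10 μM compound for 30 min. Aliquots then went through 3 min of heating across 48°C-58°C, were pooled, and were extracted in PBS with 0.5% NP-40 at 4°C, and the supernatant after 21,000xg for 90 min was quantified by TMTpro 16plex LC-MS/MS with channel sums equalised. Thermal stability relative to control samples, from duplicates, is given as log2 fold change.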

[1] = compound: Cc1cccc(CC(=O)N2CCc3c2ccc(-c2cn(C)c4ncnc(N)c24)c3F)n1
Outline: as §1

nilotinib = compound: Cc1cn(-c2cc(NC(=O)c3ccc(C)c(Nc4nccc(-c5cccnc5)n4)c3)cc(C(F)(F)F)c2)cn1 [nilotinib]
Outline: as §1

[2] = compound: Cc1nc(Nc2n[nH]c3c2CN(C(=O)N[C@H](CN(C)C)c2ccccc2)C3(C)C)c2sccc2n1
Outline: as §1

dasatinib = compound: Cc1nc(Nc2ncc(C(=O)Nc3c(C)cccc3Cl)s2)cc(N2CCN(CCO)CC2)n1 [dasatinib]
Outline: as §1

[3] = compound: Cc1ncc(-c2ccnc(Nc3ccc(S(C)(=O)=O)cc3)n2)n1C(C)C
Outline: as §1

[4] = compound: Cn1cc(-c2ccc3c(c2)CCN3C(=O)Cc2cccc(C(F)(F)F)c2)c2c(N)ncnc21
Outline: as §1

[5] = compound: Cn1cc(-c2ccc3nnc(C(F)(F)c4ccc5ncccc5c4)n3n2)cn1
Outline: as §1

tipifarnib = compound: Cn1cncc1[C@@](N)(c1ccc(Cl)cc1)c1ccc2c(c1)c(-c1cccc(Cl)c1)cc(=O)n2C [tipifarnib]
Outline: as §1

mubritinib = compound: FC(F)(F)c1ccc(/C=C/c2nc(COc3ccc(CCCCn4ccnn4)cc3)co2)cc1 [mubritinib]
Outline: as §1

[6] = compound: NC(=O)Nc1cc(-c2cccc(F)c2)sc1C(=O)N[C@H]1CCCNC1
Outline: as §1

[7] = compound: NC(=O)c1cnc(N[C@@H]2CCCC[C@@H]2N)nc1Nc1cccc(-n2nccn2)c1
Outline: as §1

[8] = compound: NC1(c2ccc(-c3nc4ccn5c(=O)[nH]nc5c4cc3-c3ccccc3)cc2)CCC1
Outline: as §1

[9] = compound: NCC(=O)Nc1ccc(-n2nc(C(F)(F)F)cc2-c2ccc3c(ccc4ccccc43)c2)cc1
Outline: as §1

entinostat = compound: Nc1ccccc1NC(=O)c1ccc(CNC(=O)OCc2cccnc2)cc1 [entinostat]
Outline: as §1

vorinostat = compound: O=C(CCCCCCC(=O)Nc1ccccc1)NO [vorinostat]
Outline: as §1

citarinostat = compound: O=C(CCCCCCNC(=O)c1cnc(N(c2ccccc2)c2ccccc2Cl)nc1)NO [citarinostat]
Outline: as §1

silmitasertib = compound: O=C(O)c1ccc2c(c1)nc(Nc1cccc(Cl)c1)c1ccncc12 [silmitasertib]
Outline: as §1

[10] = compound: O=C1NC(=O)C(c2cnc3ccccn23)=C1c1cn2c3c(cc(F)cc13)CN(C(=O)N1CCCCC1)CC2
Outline: as §1

[11] = compound: c1cc(OCCN2CCCCC2)cc(-c2n[nH]c3ccc(-c4nnc[nH]4)cc23)c1
Outline: as §1

Measured: log2 fold change

DIAPH1 (UniProt O60610)
Sequence of UniProt O60610 (O60610 whole entry, looked up): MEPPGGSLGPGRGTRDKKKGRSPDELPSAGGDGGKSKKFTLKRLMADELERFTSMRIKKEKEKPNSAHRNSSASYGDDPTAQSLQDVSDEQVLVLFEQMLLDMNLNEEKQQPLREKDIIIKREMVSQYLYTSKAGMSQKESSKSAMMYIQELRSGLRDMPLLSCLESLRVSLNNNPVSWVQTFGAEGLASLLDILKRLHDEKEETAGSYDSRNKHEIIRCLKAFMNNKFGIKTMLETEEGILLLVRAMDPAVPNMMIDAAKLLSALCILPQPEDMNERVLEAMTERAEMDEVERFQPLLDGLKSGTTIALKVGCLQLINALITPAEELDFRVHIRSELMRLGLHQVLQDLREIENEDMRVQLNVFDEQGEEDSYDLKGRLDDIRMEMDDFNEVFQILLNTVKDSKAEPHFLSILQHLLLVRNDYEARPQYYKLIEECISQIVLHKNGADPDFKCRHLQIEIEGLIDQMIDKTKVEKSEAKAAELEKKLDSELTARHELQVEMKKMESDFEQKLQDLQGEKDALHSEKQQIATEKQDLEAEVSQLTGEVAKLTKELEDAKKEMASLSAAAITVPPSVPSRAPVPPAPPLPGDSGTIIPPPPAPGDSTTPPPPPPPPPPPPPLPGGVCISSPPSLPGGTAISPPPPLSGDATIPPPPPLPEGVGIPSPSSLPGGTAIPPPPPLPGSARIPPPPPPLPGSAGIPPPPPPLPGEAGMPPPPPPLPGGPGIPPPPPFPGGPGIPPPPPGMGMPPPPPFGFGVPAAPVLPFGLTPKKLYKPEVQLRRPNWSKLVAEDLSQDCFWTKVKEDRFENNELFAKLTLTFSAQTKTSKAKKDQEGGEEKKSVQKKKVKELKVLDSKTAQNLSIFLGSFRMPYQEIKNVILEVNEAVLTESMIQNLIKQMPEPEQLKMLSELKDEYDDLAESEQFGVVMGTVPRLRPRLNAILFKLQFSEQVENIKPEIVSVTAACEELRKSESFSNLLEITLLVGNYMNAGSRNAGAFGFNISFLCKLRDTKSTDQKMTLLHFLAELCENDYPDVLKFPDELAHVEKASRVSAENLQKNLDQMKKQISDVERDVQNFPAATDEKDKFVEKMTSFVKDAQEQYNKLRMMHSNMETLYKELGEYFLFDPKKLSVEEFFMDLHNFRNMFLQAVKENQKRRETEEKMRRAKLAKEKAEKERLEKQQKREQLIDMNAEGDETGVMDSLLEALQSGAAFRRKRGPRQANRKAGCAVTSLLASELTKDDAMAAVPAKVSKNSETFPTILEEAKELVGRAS
inactive: bafetinib 0.088 | [1] 0.057 | nilotinib -0.011 | [2] -0.197 | dasatinib -0.055 | [3] 0.077 | [4] -0.083 | [5] -0.035 | tipifarnib -0.077 | mubritinib 0.039 | [6] -0.156 | [7] -0.085 | [8] -0.067 | [9] -0.064 | entinostat 0.024 | vorinostat 0.066 | citarinostat 0.056 | silmitasertib 0.115 | [10] 0.178 | [11] -0.046

EXOC5 (UniProt O00471)
Sequence of UniProt O00471 (O00471 whole entry, looked up): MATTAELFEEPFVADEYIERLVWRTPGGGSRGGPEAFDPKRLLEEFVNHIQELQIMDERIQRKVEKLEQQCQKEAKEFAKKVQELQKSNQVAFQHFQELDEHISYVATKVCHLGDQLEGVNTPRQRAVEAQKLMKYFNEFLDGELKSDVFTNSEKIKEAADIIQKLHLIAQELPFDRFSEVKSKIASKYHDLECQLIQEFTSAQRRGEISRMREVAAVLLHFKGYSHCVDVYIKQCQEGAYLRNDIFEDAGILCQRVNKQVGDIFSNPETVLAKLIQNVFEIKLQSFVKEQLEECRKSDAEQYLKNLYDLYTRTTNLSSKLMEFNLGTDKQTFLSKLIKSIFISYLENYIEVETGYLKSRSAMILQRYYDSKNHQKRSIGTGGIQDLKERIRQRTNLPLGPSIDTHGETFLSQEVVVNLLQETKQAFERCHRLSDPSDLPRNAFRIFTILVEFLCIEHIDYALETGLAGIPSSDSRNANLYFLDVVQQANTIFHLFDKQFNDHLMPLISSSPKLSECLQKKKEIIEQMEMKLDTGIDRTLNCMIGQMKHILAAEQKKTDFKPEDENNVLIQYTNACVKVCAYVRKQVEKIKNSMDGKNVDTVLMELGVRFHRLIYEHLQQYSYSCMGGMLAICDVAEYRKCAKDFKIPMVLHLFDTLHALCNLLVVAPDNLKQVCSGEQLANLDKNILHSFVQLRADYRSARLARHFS
inactive: bafetinib -0.016 | [1] 0.061 | nilotinib -0.109 | [2] -0.258 | dasatinib -0.1 | [3] -0.078 | [4] 0.022 | [5] 0.026 | tipifarnib -0.076 | mubritinib 0.039 | [6] 0.01 | [7] -0.101 | [8] -0.222 | [9] -0.063 | entinostat 0.069 | vorinostat 0.086 | citarinostat 0.027 | silmitasertib 0.042 | [10] -0.02 | [11] -0.153

EEF1B2 (UniProt P24534)
inactive: bafetinib 0.006 | [1] 0.025 | nilotinib -0.042 | [2] -0.03 | dasatinib 0.026 | [3] 0.043 | [4] -0.057 | [5] -0.054 | tipifarnib -0.109 | mubritinib 0.058 | [6] 0.012 | [7] -0.112 | [8] -0.035 | [9] -0.09 | entinostat 0.04 | vorinostat 0.02 | citarinostat 0.004 | silmitasertib 0.027 | [10] -0.007 | [11] -0.035

EXOC1 (UniProt Q9NV70)
Sequence of UniProt Q9NV70 (Q9NV70 whole entry, looked up): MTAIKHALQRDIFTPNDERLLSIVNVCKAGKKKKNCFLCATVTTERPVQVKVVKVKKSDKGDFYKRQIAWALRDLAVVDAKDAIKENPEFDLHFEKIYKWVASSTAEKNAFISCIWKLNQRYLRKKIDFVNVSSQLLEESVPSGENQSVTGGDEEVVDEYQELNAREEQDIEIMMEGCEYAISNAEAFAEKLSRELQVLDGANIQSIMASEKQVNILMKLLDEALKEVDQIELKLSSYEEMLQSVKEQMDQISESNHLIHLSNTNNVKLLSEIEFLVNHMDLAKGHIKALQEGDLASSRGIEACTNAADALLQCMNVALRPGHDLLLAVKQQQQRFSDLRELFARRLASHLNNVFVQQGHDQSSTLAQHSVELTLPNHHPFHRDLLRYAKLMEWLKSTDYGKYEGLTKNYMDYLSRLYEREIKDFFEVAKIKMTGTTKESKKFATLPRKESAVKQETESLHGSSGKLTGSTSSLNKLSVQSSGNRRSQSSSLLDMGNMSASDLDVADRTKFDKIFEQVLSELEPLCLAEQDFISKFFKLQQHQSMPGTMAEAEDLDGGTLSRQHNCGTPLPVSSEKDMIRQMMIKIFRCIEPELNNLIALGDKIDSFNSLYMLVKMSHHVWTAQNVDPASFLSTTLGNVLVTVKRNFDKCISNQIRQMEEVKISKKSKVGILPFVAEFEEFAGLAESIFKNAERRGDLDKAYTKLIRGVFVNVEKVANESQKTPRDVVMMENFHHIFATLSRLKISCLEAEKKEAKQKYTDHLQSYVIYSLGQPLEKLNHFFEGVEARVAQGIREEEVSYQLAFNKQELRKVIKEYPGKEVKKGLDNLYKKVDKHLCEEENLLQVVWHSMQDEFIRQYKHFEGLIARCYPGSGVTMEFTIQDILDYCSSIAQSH
inactive: bafetinib 0.061 | [1] 0.025 | nilotinib -0.034 | [2] -0.069 | dasatinib -0.126 | [3] -0.051 | [4] -0.008 | [5] 0.026 | tipifarnib -0.098 | mubritinib 0.032 | [6] 0.043 | [7] -0.162 | [8] -0.228 | [9] -0.065 | entinostat 0.062 | vorinostat 0.082 | citarinostat 0.014 | silmitasertib 0.127 | [10] 0.069 | [11] -0.165

DBN1 isoform 3 (UniProt Q16643)
Sequence of UniProt Q16643 (Q16643 whole entry, looked up): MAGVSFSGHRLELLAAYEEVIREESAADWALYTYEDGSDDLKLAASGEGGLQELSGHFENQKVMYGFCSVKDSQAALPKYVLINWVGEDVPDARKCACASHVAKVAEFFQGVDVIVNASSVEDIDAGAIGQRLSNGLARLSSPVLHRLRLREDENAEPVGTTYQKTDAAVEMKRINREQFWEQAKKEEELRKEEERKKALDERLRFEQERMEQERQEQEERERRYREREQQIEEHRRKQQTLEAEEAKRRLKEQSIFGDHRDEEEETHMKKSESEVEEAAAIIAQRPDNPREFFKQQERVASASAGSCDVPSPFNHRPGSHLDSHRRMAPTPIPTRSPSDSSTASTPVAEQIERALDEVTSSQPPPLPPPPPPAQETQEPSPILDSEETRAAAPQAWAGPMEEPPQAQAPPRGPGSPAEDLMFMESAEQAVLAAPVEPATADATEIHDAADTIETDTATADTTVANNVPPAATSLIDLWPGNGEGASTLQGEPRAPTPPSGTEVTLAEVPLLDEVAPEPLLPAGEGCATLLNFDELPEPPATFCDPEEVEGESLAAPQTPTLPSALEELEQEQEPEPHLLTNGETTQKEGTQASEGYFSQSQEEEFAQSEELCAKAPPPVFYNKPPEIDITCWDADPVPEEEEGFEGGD
active: dasatinib 0.264
inactive: bafetinib -0.106 | [1] 0.032 | nilotinib -0.05 | [2] -0.043 | [3] -0.041 | [4] -0.22 | [5] -0.069 | tipifarnib 0.086 | mubritinib 0 | [6] 0.098 | [7] 0.027 | [8] -0.039 | [9] -0.003 | entinostat -0.036 | vorinostat 0.128 | citarinostat -0.032 | silmitasertib 0.066 | [10] -0.03 | [11] -0.053

DTWD1 (UniProt Q8N5C7)
active: vorinostat 0.246
inactive: bafetinib 0.006 | [1] -0.014 | nilotinib 0.057 | [2] 0 | dasatinib 0.001 | [3] 0.082 | [4] 0.051 | [5] -0.027 | tipifarnib -0.02 | mubritinib 0.02 | [6] -0.001 | [7] 0.014 | [8] -0.147 | [9] -0.04 | entinostat 0.063 | citarinostat -0.001 | silmitasertib -0.004 | [10] 0.014 | [11] -0.064

EEF1D isoform 2 (UniProt P29692)
inactive: bafetinib 0.025 | [1] -0.011 | nilotinib -0.066 | [2] -0.01 | dasatinib -0.051 | [3] 0 | [4] -0.007 | [5] -0.044 | tipifarnib -0.103 | mubritinib 0.081 | [6] -0.02 | [7] -0.06 | [8] -0.034 | [9] -0.105 | entinostat 0.018 | vorinostat -0.02 | citarinostat 0.017 | silmitasertib 0.108 | [10] -0.001 | [11] -0.067

DDOST (UniProt P39656)
inactive: bafetinib -0.035 | [1] -0.001 | nilotinib -0.005 | [2] 0.033 | dasatinib 0.016 | [3] -0.039 | [4] -0.04 | [5] 0 | tipifarnib 0.047 | mubritinib -0.022 | [6] 0.003 | [7] -0.013 | [8] -0.057 | [9] 0.014 | entinostat 0.007 | vorinostat -0.036 | citarinostat 0.017 | silmitasertib 0.05 | [10] -0.017 | [11] -0.116

FAAP100 (UniProt Q0VG06)
Sequence of UniProt Q0VG06 (Q0VG06 whole entry, looked up): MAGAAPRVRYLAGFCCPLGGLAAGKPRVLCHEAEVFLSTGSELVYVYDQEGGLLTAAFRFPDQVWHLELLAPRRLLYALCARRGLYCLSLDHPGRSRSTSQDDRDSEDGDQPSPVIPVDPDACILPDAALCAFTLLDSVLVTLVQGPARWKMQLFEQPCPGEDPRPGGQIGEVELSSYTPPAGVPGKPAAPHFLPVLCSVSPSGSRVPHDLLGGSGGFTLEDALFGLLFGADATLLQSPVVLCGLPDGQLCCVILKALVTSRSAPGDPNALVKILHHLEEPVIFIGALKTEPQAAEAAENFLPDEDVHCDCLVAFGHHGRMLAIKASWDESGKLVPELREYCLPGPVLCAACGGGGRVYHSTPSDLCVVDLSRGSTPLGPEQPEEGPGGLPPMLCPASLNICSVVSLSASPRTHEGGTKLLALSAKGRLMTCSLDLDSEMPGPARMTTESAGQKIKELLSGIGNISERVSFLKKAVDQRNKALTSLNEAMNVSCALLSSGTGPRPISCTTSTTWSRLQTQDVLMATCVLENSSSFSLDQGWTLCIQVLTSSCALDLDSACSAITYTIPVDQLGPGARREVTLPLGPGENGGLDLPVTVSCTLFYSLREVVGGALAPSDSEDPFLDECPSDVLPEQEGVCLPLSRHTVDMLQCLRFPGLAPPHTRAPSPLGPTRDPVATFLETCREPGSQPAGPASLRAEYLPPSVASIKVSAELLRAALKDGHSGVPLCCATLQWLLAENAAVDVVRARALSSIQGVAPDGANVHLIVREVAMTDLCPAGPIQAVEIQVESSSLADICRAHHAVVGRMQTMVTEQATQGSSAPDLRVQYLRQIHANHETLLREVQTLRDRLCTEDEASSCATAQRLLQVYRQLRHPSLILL
inactive: bafetinib 0.201 | [1] 0.043 | nilotinib -0.032 | [2] -0.005 | dasatinib 0.035 | [3] -0.039 | [4] -0.005 | [5] 0.101 | tipifarnib 0.1 | mubritinib 0 | [6] 0.009 | [7] 0.039 | [8] -0.076 | [9] -0.031 | entinostat -0.05 | vorinostat 0.048 | citarinostat -0.012 | silmitasertib -0.051 | [10] 0.197 | [11] -0.053

DNTTIP2 (UniProt Q5QJE6)
inactive: bafetinib 0.148 | [1] -0.05 | nilotinib 0.064 | [2] -0.02 | dasatinib 0.148 | [3] -0.29 | [4] -0.104 | [5] -0.035 | tipifarnib 0.256 | mubritinib -0.074 | [6] 0.14 | [7] -0.054 | [8] 0.155 | [9] 0.029 | entinostat -0.03 | vorinostat 0.045 | citarinostat 0.016 | silmitasertib 0.102 | [10] -0.028 | [11] -0.095

EHD2 (UniProt Q9NZN4)
Sequence of UniProt Q9NZN4 (Q9NZN4 whole entry, looked up): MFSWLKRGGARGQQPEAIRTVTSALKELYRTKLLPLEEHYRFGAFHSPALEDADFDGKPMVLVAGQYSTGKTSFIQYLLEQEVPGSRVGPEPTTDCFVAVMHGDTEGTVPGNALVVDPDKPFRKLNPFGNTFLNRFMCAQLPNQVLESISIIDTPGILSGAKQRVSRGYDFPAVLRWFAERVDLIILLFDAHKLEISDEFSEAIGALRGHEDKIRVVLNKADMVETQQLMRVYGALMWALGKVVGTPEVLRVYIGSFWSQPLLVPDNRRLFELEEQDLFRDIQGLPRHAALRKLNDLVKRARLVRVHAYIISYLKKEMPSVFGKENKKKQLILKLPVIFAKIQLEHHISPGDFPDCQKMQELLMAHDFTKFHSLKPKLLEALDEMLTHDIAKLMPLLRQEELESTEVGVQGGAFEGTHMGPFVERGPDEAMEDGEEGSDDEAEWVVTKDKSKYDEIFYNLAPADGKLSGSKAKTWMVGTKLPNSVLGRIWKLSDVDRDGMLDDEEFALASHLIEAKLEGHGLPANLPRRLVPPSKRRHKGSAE
inactive: bafetinib -0.051 | [1] 0.008 | nilotinib -0.062 | [2] 0.01 | dasatinib -0.112 | [3] 0.003 | [4] 0.012 | [5] -0.031 | tipifarnib -0.028 | mubritinib -0.061 | [6] -0.034 | [7] -0.048 | [8] -0.072 | [9] -0.096 | entinostat 0.033 | vorinostat 0.055 | citarinostat 0.048 | silmitasertib 0.012 | [10] -0.04 | [11] -0.015

CTSL (UniProt P07711)
inactive: bafetinib -0.261 | [1] -0.046 | nilotinib 0.041 | [2] 0.103 | dasatinib 0.14 | [3] 0.004 | [4] 0.013 | [5] 0.045 | tipifarnib 0.145 | mubritinib -0.006 | [6] 0.082 | [7] -0.045 | [8] -0.123 | [9] 0.039 | entinostat -0.074 | vorinostat -0.053 | citarinostat -0.018 | silmitasertib 0.027 | [10] -0.079 | [11] -0.011

DUS3L (UniProt Q96G46)
inactive: bafetinib -0.041 | [1] -0.02 | nilotinib -0.073 | [2] -0.059 | dasatinib -0.005 | [3] 0.021 | [4] -0.064 | [5] -0.017 | tipifarnib 0.053 | mubritinib -0.115 | [6] 0.113 | [7] -0.012 | [8] 0.194 | [9] 0.003 | entinostat 0.003 | vorinostat 0.093 | citarinostat 0.058 | silmitasertib 0.112 | [10] -0.176 | [11] -0.029

DNAAF2 (UniProt Q9NVR5)
inactive: bafetinib -0.075 | [1] 0.057 | nilotinib 0.023 | [2] 0.002 | dasatinib -0.049 | [3] 0 | [4] -0.037 | [5] 0.036 | tipifarnib 0.004 | mubritinib 0.026 | [6] 0.039 | [7] 0.025 | [8] -0.042 | [9] -0.044 | entinostat -0.06 | vorinostat 0 | citarinostat -0.034 | silmitasertib 0.016 | [10] -0.003 | [11] -0.03

EDC3 (UniProt Q96F86)
inactive: bafetinib -0.022 | [1] -0.013 | nilotinib -0.142 | [2] -0.127 | dasatinib -0.006 | [3] -0.151 | [4] -0.019 | [5] -0.006 | tipifarnib -0.035 | mubritinib 0 | [6] -0.162 | [7] -0.229 | [8] -0.119 | [9] -0.075 | entinostat 0.07 | vorinostat 0.154 | citarinostat 0.042 | silmitasertib -0.047 | [10] -0.068 | [11] -0.152

DYRK1A isoform 2 (UniProt Q13627)
active: [6] -0.225 | silmitasertib -0.292
inactive: bafetinib -0.073 | [1] 0.02 | nilotinib -0.005 | [2] -0.056 | dasatinib -0.098 | [3] -0.047 | [4] 0.021 | [5] -0.046 | tipifarnib -0.042 | mubritinib 0.034 | [7] -0.034 | [8] -0.115 | [9] -0.064 | entinostat 0.028 | vorinostat 0.056 | citarinostat 0 | [10] -0.029
